Measurements as given in PubChem BioAssay (NCI).
Values joined by “and” are separate entries in the source; they are usually repeats but may differ in a detail not shown here. Identical values can stand only once. Compounds without any hit were thinned out: in the full panel of roughly 83,000, 20% have a hit.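 Results are percent growth after 48 hours of single-concentration exposure. 100 means growth as in untreated cells, lower positive values show inhibition; negative values down to -100 show cell death.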 Active and inactive are the calls of the source. The calls were made as follows: active = growth percent below 10; inactive = the rest.

Columns and labels:
Assay in all cases: NCI-60 one-dose screen, 48 h (100 = growth as untreated, 0 = no growth, -100 = all killed)
[1] = tested on: DU-145 prostate; settings: 10 µM
[2] = tested on: K-562 leukemia; settings: 10 µM
[3] = tested on: MALME-3M melanoma; settings: 10 µM
[4] = tested on: MDA-MB-231 breast; settings: 10 µM
[5] = tested on: RXF 393 renal; settings: 10 µM
[6] = tested on: SF-268 CNS; settings: 10 µM
[7] = tested on: SF-295 CNS; settings: 10 µM
[8] = tested on: SF-539 CNS; settings: 10 µM
[9] = tested on: UACC-257 melanoma; settings: 10 µM
[10] = tested on: M14 melanoma; settings: 10 µM
[11] = tested on: HCT-15 colon; settings: 10 µM
[12] = tested on: HT29 colon; settings: 10 µM
[13] = tested on: SNB-75 CNS; settings: 10 µM
[14] = tested on: U251 CNS; settings: 10 µM
[15] = tested on: PC-3 prostate; settings: 10 µM
[16] = tested on: SK-MEL-5 melanoma; settings: 10 µM
[17] = tested on: UACC-62 melanoma
[18] = tested on: LOX IMVI melanoma; settings: 10 µM
[19] = tested on: SK-MEL-28 melanoma; settings: 10 µM
[20] = tested on: SNB-19 CNS; settings: 10 µM

Measured: growth

CC(=O)OC1CC2C(C)(C)OC3CC(=O)OCC32C2CCC3(C)C(=CCC3c3ccoc3)C12C (stereo unspecified)
inactive: [1] 92.5% | [2] 95.5% | [3] 85.2% | [4] 115% | [5] 105% | [6] 98.6% | [7] 107% | [8] 104% | [9] 72.7% | [10] 115% | [11] 108% | [12] 102% | [13] 97% | [14] 107% | [15] 105% | [16] 92.5% | [17]; 10 µM unless noted 72.1% | [18] 98.4% | [19] 86.9%

CC(=O)c1sc2c(c1OC(=O)c1ccc(Cl)cc1Cl)c(=O)n(-c1ccccc1)c(=S)n2-c1ccccc1
active: [2] 0.912% | [3] -79.2% | [4] -41.5% | [5] 6.34% | [7] -32.1% | [8] -39.6% | [10] -76.1% | [11] 3.9% | [12] -23.9% | [14] 1.6% | [15] -29.7% | [17]; 100 µM -11.6% and -45.7% | [18] -18.9%
inactive: [1] 44.1% | [6] 18.9% | [9] 49% | [20] 16.3% | [16] 42.7% | [17]; 10 µM 29.4%

CCC(=O)Oc1ccc(OC)cc1
inactive: [1] 98.3% | [2] 107% | [3] 89.1% | [4] 103% | [5] 116% | [6] 102% | [7] 118% | [8] 101% | [9] 108% | [10] 104% | [11] 105% | [12] 105% | [13] 90.7% | [14] 98.3% | [15] 110% | [16] 107% | [17]; 10 µM unless noted 99.8% | [19] 112%

O=S(=O)(O)c1cc(O)c2c(N=Cc3ccccc3O)c(S(=O)(=O)O)ccc2c1
inactive: [1] 109% | [2] 96.7% | [3] 97.9% | [4] 127% | [5] 105% | [6] 102% | [7] 81.9% | [8] 94.3% | [9] 111% | [10] 94.4% | [11] 99.9% | [12] 103% | [13] 93.4% | [20] 108% | [15] 95.5% | [16] 103% | [17]; 10 µM unless noted 113% | [19] 114%

CN(C)Cc1cc(C(C)(C)CC(C)(C)C)ccc1O
inactive: [1] 126% | [2] 108% | [3] 100% | [4] 96.9% | [5] 138% | [6] 106% | [7] 95.6% | [8] 90.8% | [9] 112% | [10] 98% | [11] 79.4% | [12] 99.9% | [13] 79.9% | [14] 90.8% | [15] 84.1% | [16] 100% | [17]; 10 µM unless noted 99.5% | [18] 94.9% | [19] 109%

Cc1c(O)cccc1O
inactive: [1] 124% | [2] 88.2% | [3] 156% | [4] 96.5% | [5] 77.7% | [6] 112% | [7] 98.2% | [8] 103% | [9] 108% | [10] 105% | [11] 116% | [12] 106% | [13] 99.1% | [14] 98.7% | [15] 96.9% | [16] 106% | [17]; 10 µM unless noted 94.9% | [18] 106% | [19] 122%

N#CCc1ccc([N+](=O)[O-])cc1
inactive: [1] 113% | [2] 114% | [3] 148% | [4] 100% | [5] 113% | [6] 106% | [7] 95.3% | [8] 101% | [9] 74% | [10] 101% | [11] 105% | [12] 104% | [20] 96.6% | [14] 98.5% | [15] 95.8% | [16] 101% | [17]; 10 µM unless noted 92.8% | [18] 100%

O=C(NCO)c1ccccc1
inactive: [1] 99.8% | [2] 94.5% | [3] 91.3% | [4] 117% | [5] 119% | [6] 103% | [7] 110% | [8] 108% | [9] 111% | [10] 106% | [11] 101% | [12] 109% | [13] 89.8% | [20] 107% | [14] 105% | [16] 111% | [17]; 10 µM unless noted 93.8% | [18] 105% | [19] 105%

Oc1ccc(Cc2ccccc2)c2cccnc12
inactive: [1] 28.9% | [2] 13.3% | [4] 31% | [5] 14.6% | [6] 20% | [7] 32.4% | [8] 11.8% | [11] 29.2% | [12] 84.3% | [13] 21.3% | [14] 12.6% | [15] 23.4% | [19] 32.2%
active: [3] -0.436% | [9] 1.27% | [10] -29.8% | [16] 3.49% | [18] 4.75%

NC(N)=Nc1cc2ccccc2c2ccccc12
inactive: [1] 84.9% | [2] 62.3% | [3] 76.2% | [4] 80.1% | [5] 78.8% | [6] 82.6% | [7] 55.9% | [8] 89.1% | [10] 85% | [11] 85.7% | [12] 65.3% | [13] 57% | [14] 79.4% | [15] 61.5% | [16] 85.9% | [17]; 10 µM unless noted 75% | [19] 88.3%
active: [9] 1.37%

CC1(C)OC(=O)C(c2ccsc2)C(=O)O1
inactive: [1] 107% | [2] 107% | [3] 112% | [4] 111% | [5] 107% | [6] 99.6% | [7] 108% | [8] 98.9% | [9] 104% | [10] 106% | [11] 109% | [12] 100% | [13] 92.5% | [15] 85% | [16] 101% | [17]; 10 µM unless noted 105% | [18] 88.8% | [19] 115%

N/N=C(/Cc1ccccc1)NNC(N)=S
inactive: [1] 106% | [2] 103% | [3] 95.4% | [4] 111% | [5] 112% | [6] 97.4% | [7] 105% | [8] 98.5% | [9] 92.3% | [10] 93.5% | [11] 97.5% | [12] 95.7% | [13] 87.7% | [20] 105% | [15] 88.3% | [16] 97.3% | [18] 94.5% | [19] 114%

CC(=O)Nc1ccc(NC(C)=O)c2c1C(=O)c1ccccc1C2=O
inactive: [1] 96% | [2] 91.4% | [3] 86.1% | [4] 59.7% | [5] 108% | [6] 95.9% | [7] 99.8% | [8] 92.3% | [9] 110% | [10] 101% | [11] 86.1% | [12] 99.7% | [13] 85.9% | [15] 81.9% | [16] 96.8% | [17]; 10 µM unless noted 73.3% | [18] 86% | [19] 115%

O=c1[nH]n(-c2ccccc2)c(=O)cc1Cl
inactive: [1] 116% | [2] 103% | [3] 99.9% | [4] 97.2% | [5] 113% | [6] 101% | [7] 114% | [8] 97.7% | [9] 97.1% | [10] 106% | [11] 120% | [12] 110% | [13] 95.2% | [14] 109% | [15] 97.3% | [16] 102% | [17]; 10 µM unless noted 87.3% | [18] 96% | [19] 117%

CN(C)c1ccc2nc3ccc(=N)cc-3sc2c1
inactive: [1] 86.7% | [2] 20.1% | [4] 11.5% | [5] 70.7% | [6] 54.2% | [7] 86.1% | [9] 13.9% | [10] 24.7% | [11] 38.8% | [12] 85.3% | [13] 22.3% | [20] 81.1% | [15] 12.3% | [19] 82.9%
active: [3] 8.19% | [8] -11.3% | [16] 0.247%

O=c1cc(-c2ccccc2)[nH]c(=S)[nH]1
inactive: [1] 104% | [2] 96.2% | [3] 83.5% | [4] 103% | [5] 108% | [6] 92.1% | [7] 188% | [8] 102% | [9] 109% | [10] 102% | [11] 107% | [12] 101% | [13] 96.9% | [15] 91% | [16] 104% | [17]; 10 µM unless noted 106% | [18] 98.3% | [19] 103%

[O-][N+](=Nc1cccc(Cl)c1)c1cccc(Cl)c1
inactive: [1] 108% | [2] 133% | [3] 101% | [4] 102% | [5] 102% | [6] 110% | [7] 104% | [8] 92.8% | [9] 117% | [10] 96.4% | [11] 78.1% | [12] 106% | [20] 100% | [14] 84.1% | [15] 96.4% | [16] 95.9% | [17]; 10 µM unless noted 87.5% | [18] 97.4% | [19] 113%

C/C(=C\c1cc(Cl)ccc1OCC(=O)O)[N+](=O)[O-]
inactive: [1] 108% | [2] 105% | [3] 127% | [4] 123% | [5] 134% | [6] 103% | [7] 108% | [8] 109% | [9] 102% | [10] 103% | [11] 101% | [13] 112% | [20] 117% | [14] 102% | [15] 96.2% | [16] 111% | [17]; 10 µM unless noted 109% | [18] 88.6% | [19] 118%
